In PubChem BioAssay:
Values without a mark were called inactive. No rule for the calls is given here.

Molecular target: Pantothenate synthetase (Mycobacterium tuberculosis (strain ATCC 25618 / H37Rv)) (UniProt P9WIL5)
Experiment: Coupled enzyme confirmation of inhibitors against recombinant Mtb PanC (AID 375);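 also: 0% = full reaction with vehicle and 100% = no enzyme background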
Details: coupled enzyme assay; at 10 µM, hits give high values

Sequence of Pantothenate synthetase (Mycobacterium tuberculosis (strain ATCC 25618 / H37Rv)) (P9WIL5 whole entry, looked up): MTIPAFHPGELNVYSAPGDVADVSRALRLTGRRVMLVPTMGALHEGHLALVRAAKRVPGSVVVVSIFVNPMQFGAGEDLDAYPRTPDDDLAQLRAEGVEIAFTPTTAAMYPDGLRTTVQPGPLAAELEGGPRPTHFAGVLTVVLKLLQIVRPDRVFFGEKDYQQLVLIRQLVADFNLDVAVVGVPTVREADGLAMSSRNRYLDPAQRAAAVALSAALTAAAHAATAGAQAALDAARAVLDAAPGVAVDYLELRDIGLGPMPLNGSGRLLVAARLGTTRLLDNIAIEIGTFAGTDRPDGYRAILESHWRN

SMILES	inhibition
O=C(CCN1C(=O)C2C3C=CC(C3)C2C1=O)N1CCN(c2ccccc2Cl)CC1 (stereo not given)	3%
CCCCNC(=O)Cn1c(=O)n(C)c2ccccc21	0%
O=C(O)C1CC=CCC1C(=O)Nc1cccc(F)c1 (stereo not given)	3%
Cc1nc(C)c(C(=O)Nc2ccc(Oc3ccccc3)cc2)o1	0%
Cc1cc(C)c(C)c(S(=O)(=O)Nc2ccc(O)cc2)c1C	10%
COCCN(Cc1cc2cccc(C)c2[nH]c1=O)C(=O)c1ccccc1	0%
C=CCSC1=C(C#N)C(c2ccccc2OCC)CC(=O)N1 (stereo not given)	0%
O=S(=O)(NC1=NCCC1)c1cccs1	0%
CCCN1Cc2cccc(C(=O)NCc3cccs3)c2C1=O	0%
Cc1ccc(/C=N/n2nnnc2N)o1	0%
COc1ccc(-n2c(Cc3cccn3C)nnc2SCC(N)=O)cc1	0%
CCCC(CCC)n1[nH]c(=O)c2c(C)cc(C)nc21	0%
CCOc1cc(C(=O)NCc2ccncc2)cc(OCC)c1OCC	9%
O=C(c1cnn2c(C(F)F)cc(-c3ccccc3)nc12)N1CCN2CCCC2C1 (stereo not given)	0%
Cc1cccc2cc(CN(CCCO)C(=O)Nc3ccc(Cl)cc3)c(=O)[nH]c12	5%
Cc1nc2sc(C(c3cccc(F)c3)N3CCN(C(=O)c4ccco4)CC3)c(O)n2n1 (stereo not given)	0%
Cc1ccc(-c2nn(-c3ccccc3)cc2CN(Cc2ccccc2)C(=O)CCC(=O)O)o1	8%
CCN1CCc2c(C#N)c(N3CCCCC3)nc(NCc3ccccc3)c2C1	0%
COc1ccc(-c2nc(CS(=O)CC(=O)N3CCCC3)c(C)o2)cc1 (stereo not given)	0%
CCN(CC)C(=O)CSc1nc2ccccc2c(=O)n1CCC(=O)NCc1ccc(F)cc1	0%
Cc1cccc(NC(=O)CSc2nnc(-c3ccccc3C)o2)c1	0%
COc1ccccc1N1CCN(S(=O)(=O)CC23CCC(CC2=O)C3(C)C)CC1 (stereo not given)	1%
Cc1nc2c(-c3ccc(F)cc3)c(C)nn2c(C)c1CCC(=O)NC(C)CCc1ccco1 (stereo not given)	0%

SMILES	inhibition
CCOc1ccccc1N1C(=O)c2ccc(C(=O)Nc3cccnc3)cc2C1=O	4%
O=C(CSc1nnnn1-c1ccc(Cl)cc1)NC(=O)Nc1ccc2c(c1)OCCO2	2%
COc1ccccc1OCCn1c(=O)sc2ccccc21	0%
COc1cccc2cc(C(=O)N3CCN(C45CC6CC(CC(C6)C4)C5)CC3)c(=O)oc12	1%
COc1ccccc1C(=O)n1nc(-c2ccccc2)nc1N	2%
c1ccc2c(c1)[nH]c1c(N3CCC4(CC3)OCCO4)ncnc12	0%
COC(=O)C1(C#N)C(c2ccccc2)C1(C(=O)OC)C(=O)OC (stereo not given)	0%
O=C(COC(=O)c1ccccc1O)Nc1ccc(OC(F)F)cc1	0%
Cc1cc(C(=O)OCC(=O)N2c3ccccc3CC2C)c(C)o1 (stereo not given)	3%
CCOC(=O)c1c(C)[nH]c(C(=O)COC(=O)c2ccc(F)c(S(=O)(=O)N3CCOCC3)c2)c1C	4%
COc1ccc(OC)c(-n2nnnc2SCC(=O)NCc2ccc3c(c2)OCO3)c1	0%
COc1cccc(-n2nnnc2SCC(=O)NCc2ccco2)c1	0%
CCCCOc1ccc(-c2nnn(C(C)(C)C(=O)OC)n2)cc1	5%
COc1ccc(OC)c(S(=O)(=O)N2CCC(C(=O)NCC3CCCO3)CC2)c1 (stereo not given)	7%
CCOC(=O)c1ccc(NC(=O)NC(C)C2CCCO2)cc1 (stereo not given)	0%
c1ccc(CN2CCN(CCCNc3ccc4nnc(-c5ccccc5)n4n3)CC2)cc1	10%
COc1ccc(OC)c(NC(=O)CSc2nc3ccccc3c(=O)n2CCNC(C)=O)c1	0%
O=C(NCCO)c1cc2ccccc2cc1O	0%
COC(=O)/C=c1/s/c(=C(/C#N)C(=O)N2CCOCC2)n(-c2ccccc2)c1=O	4%
CSC1=C(C#N)C(C)CC(=O)N1 (stereo not given)	0%
Cc1cccn2c(=O)c3cc(C#N)c(=NC(=O)c4ccncc4)n(Cc4ccco4)c3nc12	0%
COc1cc(NC(=O)CSCc2cnn(-c3ccccc3)c2-n2cccc2)cc(OC)c1	6%
